# Screening data as filed in PubChem BioAssay.
# This is a sample that favours compounds with a hit; in the whole collection about 2.5% have one here.
# Cruzain noTriton – cruzain (T. cruzi) inhibition without detergent; P25779; purified cruzain, Z-FR-AMC fluorescence, no detergent; Potency, µM, for inactives: max response, negative = inhibition, most hits filed as inhibitors; hit rate 2.3% among 200,000; AID 1476;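 further: plate controls were enzyme without inhibitor for no effect and buffer without enzyme for full effect; nearly all actives have a fitted effect of over 40% in size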
# Target sequence (P25779 123-467 limits assumed): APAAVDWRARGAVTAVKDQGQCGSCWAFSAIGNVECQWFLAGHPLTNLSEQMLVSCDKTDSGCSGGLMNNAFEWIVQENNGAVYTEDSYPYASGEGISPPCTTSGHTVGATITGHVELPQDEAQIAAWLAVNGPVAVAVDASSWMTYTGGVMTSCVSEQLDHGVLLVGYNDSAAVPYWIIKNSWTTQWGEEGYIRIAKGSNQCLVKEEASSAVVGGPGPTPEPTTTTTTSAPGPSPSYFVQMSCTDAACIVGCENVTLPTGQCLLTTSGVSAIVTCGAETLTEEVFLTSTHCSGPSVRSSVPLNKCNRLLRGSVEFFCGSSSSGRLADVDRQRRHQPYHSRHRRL
#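 Detergent-free condition (0.00005% Triton X-100) in acetate buffer pH 5.5 with DTT. 1.5 nM enzyme and compound were pre-mixed 15 min, then 2 uM Z-FR-AMC substrate added; reaction progress from fluorescence change between first and third reads (60 s).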
# Cruzain Triton – cruzain (T. cruzi) inhibition with detergent. P25779. purified cruzain, Z-FR-AMC fluorescence, 0.01% Triton. Potency, µM, for inactives: max response, negative = inhibition, usual class: inhibitors. hit rate 0.43% among 200,000. AID 1478;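 further: plate controls were neutral wells for no effect and buffer without enzyme for full effect; nearly all actives have a fitted effect of over 40% in size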
#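 Purified cruzain (1.5 nM final) was preincubated with compounds for 15 min at room temperature in 100 mM sodium acetate pH 5.5, 5 mM DTT, 0.01% Triton X-100. Reaction started with 2 uM Z-FR-AMC; AMC fluorescence change over 60 s gave activity.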
# Numbers without * were called inactive; ? = inconclusive. The call rests on the fitted dose curve; in most records, active means well fitted curve in the direction sought with a large enough effect; inconclusive means small, poorly fitted or top-dose-only effect, or another doubt; inactive means no such curve, though single readings can be large; an effect the other way counts as inactive or inconclusive. Potency means the concentration at half of the fitted maximal effect.
SMILES,Cruzain noTriton,Cruzain Triton
COc1ccc(-n2c(CNc3ccc(C)cc3)nnc2SCC(=O)Nc2nc(-c3ccccc3)cs2)cc1,6.3µM*,2%
Cc1cccc(-c2noc(-c3ccc(NCC4CCCO4)c([N+](=O)[O-])c3)n2)c1 (centres undefined),1%,1%
O=C(CSc1nnc(-c2ccc(F)cc2)o1)N1CCCc2ccccc21,-16%,-4%
Cc1nnc(NC(=O)Nc2cccc(Cl)c2)s1,0%,1%
Cc1cccc(NC(=O)CN2C(=O)N/C(=C/c3cc(C)n(C(C)C)c3C)C2=O)c1,-20%,-4%
Cc1ccc(S(=O)(=O)c2c(COC(=O)c3ccccc3Cl)c(-c3ccccc3)nn2C)cc1,20µM*,3%
CCOC(=O)CCCSc1nc(-c2ccc3c(c2)OCO3)cc(C(F)(F)F)c1C#N,25µM*,-4%
Cc1cc(Br)ccc1NC(=O)c1cc2c(s1)-c1ccccc1SC2,7.9µM*,-7%
CC(=O)NCCNc1ncnc2ccc(-c3ccccc3C)cc12,3%,6%
COc1ccc(NC(=O)CN2C(=O)CCn3nc(-c4cccn4C)cc32)cc1,20%,-2%
COc1cccc(C(=O)c2sc(Nc3ccc(C)cc3C)c(S(=O)(=O)c3ccccc3)c2N)c1,7.9µM*,-4%
C[N+]1(C)CCc2cc(O)c(O)cc2[C@H]1Cc1ccc(O)c(O)c1,-6%,-4%
Cc1ccc(O)c(C(=O)c2cc(C(=O)NCCc3ccccc3)c(=O)n(CCc3ccccc3)c2)c1,25µM*,-5%
CN(C)c1ccc(-c2nnn(CC(=O)N3c4ccccc4CCc4ccccc43)n2)cc1,32µM*,-15%
COc1cccc(OCCn2cc(/C=N/NC(=O)c3ccncc3)c3ccccc32)c1,?,-11%
CC(C)C[C@@H](CC(=O)N[C@@H](CCC(=O)O)CC(=O)O)NC(=O)[C@@H]1CNCC[C@H]1NC(=O)C[C@@H](NC(=O)C[C@H](Cc1c[nH]c2ccccc12)NC(=O)[C@@H]1CCCC[C@H]1N)C(C)C,7%,-3%
CCn1c2ccccc2c2cc(NC(=O)C(C)Oc3ccc(OC)cc3)ccc21 (centres undefined),25µM*,0%
CCc1cc2c(-c3ccccc3)cc(=O)oc2cc1OC(=O)c1cccs1,-2%,3%
CCC1CN(C(=O)C2CCN(S(=O)(=O)c3c(C)noc3/C=C/c3ccccc3F)CC2)c2cc(C)ccc2O1 (centres undefined),?,-4%
COC(=O)c1c(NC(=O)COC(=O)[C@@H](NS(=O)(=O)c2cccc(Cl)c2)C(C)C)sc2c1CCC2,16µM*,-10%
COC(=O)C1=NN(c2ccccc2)C2(S1)SC(C(C)=O)=C(C)N2c1ccccc1 (centres undefined),2%,0%
COc1ccc(-c2csc(NC(=O)c3ccc(S(=O)(=O)N4CCc5ccccc5C4)cc3)n2)cc1,5µM*,0%
c1ccc(OP(Oc2ccccc2)Oc2ccccc2)cc1,3%,0%
CC(C)c1ccc(/C=C/C(=O)NC2CCCCC2)cc1,8%,-2%
CCOC(=O)c1c(NC(=O)c2cc3n(n2)C(C(F)(F)F)CC(c2cccs2)N3)sc(C)c1C (centres undefined),6.3µM*,-6%
SMILES,Cruzain noTriton,Cruzain Triton
COc1ccc(/C=C2\CCCC3C2=NN(C(=O)CSc2ncn[nH]2)C3c2ccc(OC)cc2)cc1 (centres undefined),?,-5%
CN(C)Cc1cc(Cl)c(O)c(CN(C)C)c1,-1%,4%
Cc1ccc(C(=O)N2CCc3cc(CNS(=O)(=O)c4cccs4)ccc32)cc1,?,0%
C[N+](C)(C)c1cc2c(nn1)Nc1ccccc1S2,14%,-1%
CCOC(=O)c1ccccc1NC(=O)CN(c1cc(C(F)(F)F)ccc1Cl)S(C)(=O)=O,6%,-13%
O=C(NC(=Nc1nc2ccccc2o1)NC(=O)c1ccccc1)c1ccccc1,13µM*,-2%
CC1Cc2ccccc2N1C(=O)CSc1nnc2c(n1)[nH]c1ccccc12 (centres undefined),1%,-1%
CC(=O)N1c2c(cc(Br)cc2S(=O)(=O)NCc2ccccc2Cl)CC1C (centres undefined),-3%,-3%
CNC(=O)C1CCC(Cn2c(=O)c3sccc3n(CC(=O)NCc3ccc(F)cc3)c2=O)CC1 (centres undefined),11%,1%
CC[C@H](Cc1c(I)cc(I)c(N)c1I)C(=O)O,-17%,-7%
O=C(Nc1nc2ccccc2s1)c1cc(-c2ccco2)nc2ccccc12,-26%,-12%
COc1ccc(-c2ccc(C#N)c(OC(=O)c3c(Cl)cccc3Cl)n2)cc1,?,28µM*
Cc1ccccc1CS(=O)(=O)c1nnc([C@H](Cc2ccccc2)NC(=O)OC(C)(C)C)o1,?,14µM*
CCS(=O)(=O)NCCc1sc2nc(-c3ccc(OC)cc3)nn2c1C,0%,-2%
O=c1c2ccccc2nc(SCc2ccccc2)n1Cc1ccco1,-27%,-9%
CN1CCN(C(=O)CSc2nc(-c3ccncc3)ccc2C#N)CC1,2%,-5%
Cc1ccc2cccc(NC(=O)c3ccc(-c4ccc(Br)cc4)o3)c2n1,-12%,1%
Cc1ccc2nc(/C(C#N)=C\c3ccc(Oc4ccc([N+](=O)[O-])cn4)cc3)[nH]c2c1,10µM*,-1%
COc1ccc(C2CC(c3ccccc3)=NN2C(=O)COC(=O)c2cccnc2Cl)cc1 (centres undefined),16%,-7%
Cc1cccn2c(=O)cc(COc3ccc(NC(=O)c4cccc(F)c4)cc3)nc12,-2%,3%
